Assay outcomes deposited in PubChem by Sanford-Burnham Center for Chemical Genomics.
A selection: hits, their analogues and other compounds. The true share with any hit is near 4.1%.
FAS TE block: inhibitors of human fatty acid synthase thioesterase domain | 360,000 compounds, 0.67% hits | inhibition, % at 15 µM | P49327 | recombinant FAS-TE, OMFH fluorogenic substrate, fluorescence endpoint;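 active = compounds whose normalised, plate-corrected inhibition of enzyme fluorescence in the single-dose primary screen is 50% or more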;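 note: 0% = DMSO with enzyme and 100% = substrate without enzyme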
pCIP destab: p/CIP protein destabilization. decrease of EGFP signal, % at 10 µM. AID 1984. 290,000 compounds, 0.01% hits. F442A p/CIP-EGFP cells, EGFP fluorescence, 16 h;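 active = EGFP signal decrease of at least 30% at 10 µM or well 3 SD below plate mean, unless failing retest; inactive = the rest, including hits failing retest or dose response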
MPTP inh: inhibitors of mitochondrial permeability transition pore | isolated mouse mitochondria, Ca2+ swelling absorbance, 30 min | inhibition, % at 10 µM | 360,000 compounds, 1.4% hits | AID 602449;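 active = inhibition of 50% or more, scaled per plate between neutral and stimulator controls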;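 note: 0% = DMSO wells given calcium and 100% = 1 mM EGTA wells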
GRIN3A LBD mod: modulators (binders) of human NR3A ligand-binding domain. NR3A LBD differential scanning fluorimetry, Tm shift; 0% = protein alone, 100% = glycine-bound protein. Tm shift relative to glycine control, % at 25 µM. 340,000 compounds, 2.5% hits;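 active = melting temperature shift of at least 10% of the positive control shift, at one fixed dose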
beta cell repl: inducers of beta-cell replication in MIN6 cells | proliferation, % at 10 µM | 330,000 compounds, 0.29% hits | MIN6 cells proliferation, ATPlite luminescence, 48 h; cells starved in 0.2% serum; 100% = growth in 10% serum | AID 2380;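 active = compounds whose signal lies at least 3.5 SD above the mean of all wells on their plate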;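 note: 0% = DMSO-treated cells in low-serum medium and 100% = 10% serum control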
An asterisk follows results filed as active; x = not tested or not shown.

SMILES | FAS TE block | pCIP destab | MPTP inh | GRIN3A LBD mod | beta cell repl
COc1ccc(C2=NOC(C(=O)N3CCN(C(=O)c4ccco4)CC3)C2)cc1OC (stereo not given) | -1.6 | 7.7 | -1.3 | 39.4* | -0.8
O=S(=O)(NCCc1csc(-c2cccnc2)n1)c1cccs1 | -6.4 | -0.2 | -2.5 | 12.8* | 1.5
Cc1cccc(NC(=O)c2cc(-c3cc(Cl)ccc3O)n[nH]2)c1 | -9.0 | -6.2 | 1.3 | 36.0* | -0.7
COc1cccc(NC(=O)c2ccc(-c3ccccc3[N+](=O)[O-])o2)c1 | 20.4 | 1.2 | -4.7 | 27.6* | -3.9
CCC1=NN=C(c2ccc(F)cc2)C(c2c[nH]c3ccccc23)N1O (stereo not given) | -10.4 | 4.4 | 0.8 | 3.6 | -1.5
CCOC(=O)c1cnc(SC)nc1Sc1ccccc1Cl | 20.4 | -16.6 | 3.0 | 19.8* | -2.5
C[C@@H](C(=O)Nc1ccc(OC(F)F)c(Cl)c1)N1C(=O)C2CC=CCC2C1=O (stereo not given in full) | -0.7 | x | 0.7 | -0.5 | 1.4
Cc1cccc(C)c1NC(=O)C(c1cc2ccccc2o1)N1CCC(c2ccccc2)CC1 (stereo not given) | x | x | -0.8 | x | x
CCc1cc(-c2[nH]ncc2-c2ccc(OC)cc2)c(O)cc1O | -160.1 | -15.5 | 1.6 | 40.6* | -2.2
CCOC(=O)c1ccc(NC(=O)CC2S/C(=N/N=C/c3c[nH]c4ccccc34)NC2=O)cc1 (stereo not given) | -4.2 | -7.1 | 1.0 | 29.1* | 0.9
COC(=O)CSc1nnc(CSc2nc(C)cc(C)n2)n1Cc1ccco1 | 0.4 | -6.5 | 0.7 | 13.9* | -0.6
O=C1N=c2ccccc2=C1c1sc(=S)n(NC(=O)c2cccc(O)c2)c1O | -3.8 | 2.5 | 5.0 | -2.2 | x
COc1cccc(-c2noc(C(C)n3nc(C)c([N+](=O)[O-])c3C)n2)c1 (stereo not given) | 9.5 | -7.5 | 3.5 | 13.8* | -2.0
O=C1NC2(CCCCC2)C(=O)N1CCS(=O)(=O)Oc1ccccc1 | -2.0 | 9.1 | 1.8 | 12.2* | 0.2
O=C(Nc1ccc2nc(-c3ccc(Br)o3)[nH]c2c1)c1ccco1 | -0.8 | -12.8 | -1.5 | 10.0* | -2.3
Cc1cc2cc(CN(CC3CCCO3)C(=S)NCc3ccco3)c(=O)[nH]c2cc1C (stereo not given) | 2.1 | -5.7 | 1.7 | 13.1* | 0.0
Oc1c(C=Nc2ccc(Cl)cn2)sc2ccccc12 | -3.7 | -5.9 | 2.8 | 11.4* | -3.0
Cc1nc(C#N)c(N/N=C/c2cccc(Cl)c2)o1 | 7.6 | -9.8 | 1.8 | -10.9 | -1.0
CCOc1ccc(C(=O)CC(=O)C(=O)NCCc2ccc(OC)c(OC)c2)cc1 | 2.7 | -4.8 | -26.7 | 24.5* | 0.0
Cc1ccc(S(=O)(=O)N2[C@H](CC(=O)c3cccs3)OC[C@@H]2C(C)C)cc1 | x | x | -1.1 | x | x
Cc1ccc(S(=O)(=O)N(C)C)cc1NC(=S)Nc1cccc2ccccc12 | 8.4 | -6.4 | 1.7 | -4.4 | -5.4
NS(=O)(=O)c1ccc(NC(=O)Nc2cccc(Cl)c2)cc1 | 2.0 | -13.9 | 1.7 | 33.1* | -0.6
COc1ccc(NS(=O)(=O)c2ccc(S(=O)(=O)N3CCOCC3)cc2)cc1 | 2.3 | -2.1 | -3.4 | 1.9 | 2.0
COc1ccc(C2(C)NC(=O)N(CC(=O)c3cc(C)n(C4CC4)c3C)C2=O)cc1OC (stereo not given) | -11.4 | x | -0.4 | 3.9 | -6.2
N#C/C(=C(/O)COC(=O)CSc1ccc2ccccc2c1)c1nc2ccccc2[nH]1 | 3.3 | -1.7 | 0.1 | 20.5* | 0.0
SMILES | FAS TE block | pCIP destab | MPTP inh | GRIN3A LBD mod | beta cell repl
NS(=O)(=O)c1ccc(NC(=O)Nc2ccc(S(N)(=O)=O)cc2)cc1 | -3.0 | 4.4 | -0.4 | 0.5 | -1.1
C/C(=N/NS(=O)(=O)c1ccc(C)c(C)c1)c1c[nH]c2ccccc12 | 10.5 | 2.7 | 2.4 | 38.4* | 0.2
CN(C)CCNc1ncnc2c1ncn2[C@H]1CN(Cc2ccncc2)C[C@@H](CO)O1 | -3.1 | x | -0.5 | x | x
CCCCOc1cccc(C(=O)NC(=S)Nc2cccc(C(F)(F)F)c2)c1 | 24.7 | 5.1 | 13.3 | 11.6* | -6.1
COc1ccc(C(=O)Nc2cccc(C)c2)cc1 | -2.5 | -8.5 | 4.2 | 17.4* | -4.7
CSc1cccc(NC(=S)N2CCC(c3ccccc3)C2)c1 (stereo not given) | 13.4 | -9.9 | 3.4 | -15.2 | 1.9
Cc1ccc2nc(NC(=O)c3ccc(Br)o3)sc2c1 | 0.1 | -0.3 | 2.2 | 18.4* | -3.4
CCN(CC)CCNc1ccc(CO)c2oc3ccccc3c(=O)c12 | -6.7 | x | 0.0 | x | x
CC(C)(C)c1ccc(C(=O)Nc2ccc(S(N)(=O)=O)cc2)cc1 | -2.9 | -2.2 | 0.2 | x | -2.1
COC(=O)C[C@H]1CC[C@@H]2[C@H](COC[C@H](O)CN2S(=O)(=O)c2ccccc2OC)O1 | x | x | -1.8 | x | x
COc1ccc(Nc2nc3nonc3nc2N2CCCCC2)cc1 | 15.3 | -10.3 | 8.4 | -2.5 | -1.7
CCCNC(=O)C1(C)CCN(C(=O)c2sccc2C)C1 (stereo not given) | -6.2 | x | -1.1 | x | x
CCOC(=O)c1cc2c(OC)c(OC)ccc2c2[nH]cc(C#N)c(=O)c12 | 3.1 | x | 1.9 | x | x
Cc1nn(-c2ccccc2)cc1/C=N/NC(=O)c1cccs1 | 1.2 | -20.0 | 2.2 | 20.1* | -1.2
COc1ccccc1NS(=O)(=O)c1cccs1 | -1.1 | 5.6 | -2.0 | -2.1 | 0.2
CC1(C(=O)NS(=O)(=O)c2ccc(Cl)cc2)CCN1C(=O)CCC1CCCC1 (stereo not given) | 3.5 | x | 0.7 | x | x
CCC(C(=O)NC1CCCC1)N(C(=O)c1snc(C(N)=O)c1N)c1ccc(C)cc1C (stereo not given) | 9.6 | -14.1 | 0.5 | -4.3 | -1.3
Cc1cc([N+](=O)[O-])ccc1-c1ccc(C2Nc3ccccc3C(=O)N2O)o1 (stereo not given) | -68.4 | 6.9 | 3.7 | 30.0* | -5.1
COc1ccc2nc(NC(=O)Nc3cccc4ccccc34)sc2c1 | 2.1 | -10.9 | 5.6 | 23.2* | -3.1
Cc1ccccc1OCCC(=O)OCC(=O)N1CCN(S(=O)(=O)c2ccc(Cl)cc2)CC1 | 24.4 | x | -2.5 | 10.8* | -0.5
Cc1ccc(-n2c(N)c(C#N)c(-c3ccc(Cl)cc3)c(C#N)c2=O)cc1 | -3.5 | -0.2 | 1.1 | 20.0* | -3.1
CCOC(=O)C(=O)/C(=C\N(C)C)c1onc(-c2c(Cl)cccc2Cl)c1C(=O)OC | 1.1 | 3.4 | 0.5 | 10.8* | -2.6
CCOc1ccc(OCCn2c(S(=O)(=O)O)nc3c(N)ncnc32)cc1 | -1.8 | -2.8 | -0.2 | -1.1 | 1.3
Fc1cccc(C2NN=C(c3ccccc3)S2)c1 (stereo not given) | 3.1 | -11.8 | -0.8 | 34.2* | -4.0
Cc1nc2ccccn2c1C(=O)/C=C/c1ccc(F)cc1 | -2.6 | -24.1 | -0.2 | 12.5* | -2.8
O=C(Oc1ccc(N(Cc2cccs2)C2=NS(=O)(=O)c3ccccc32)cc1)c1ccc(Cl)cc1 | 29.4 | -4.4 | -1.5 | -2.7 | -2.6
CNC(=O)c1cnc(-c2ccccc2)nc1-c1ccccc1 | 0.7 | 11.0 | -0.7 | 0.5 | -2.2
C[N+](C)(C)CC/C=C1/c2ccccc2CSc2ccccc21 | -7.0 | -4.0 | -2.5 | 0.3 | 1.1
